# Assay results: PubChem BioAssay AID1159580 (chemical genetic matrix, 2015)
# Screen size: about 5,500 compounds; about 2,000 (36%) were called active. Inconclusive results (about 18%) are left out. The list shows a part of the results. A number with no mark means an inactive call. No stated cut-off is given here; in the data, active means normalized growth mostly below about 0.91 (no sharp cut-off); inconclusive means no clear call, values can overlap the other calls; inactive means mostly above about 0.92.
# Experiment: chemical genetic growth profiling, strain panel (AID 1159580);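 further: tested at 20 µM; growth read once vehicle control cultures reached saturation at 30 °C; 1 = growth at the plate median or of vehicle wells; lower values mean less growth of the strain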
# Details: growth OD
smiles,measurement,setting,value
COC(=O)COc1cc(Cl)c(Cl)cc1Cl,normalized growth,"S. cerevisiae deletion strains, locus YJR075W, strain HOC1, hits give low values",0.952
same,normalized growth,"S. cerevisiae deletion strains, locus YKL009W, strain mrt4, hits give low values",0.995
same,normalized growth,"S. cerevisiae deletion strains, locus YKL068W, hits give low values",0.955
same,normalized growth,"S. cerevisiae deletion strains, locus YKL085W, strain MDH1 (second series), hits give low values",0.949
same,normalized growth,"S. cerevisiae deletion strains, locus YKL085W, strain MDH1, hits give low values",0.949
same,normalized growth,"S. cerevisiae deletion strains, locus YKL160W, strain elf1, hits give low values",1
same,normalized growth,"S. cerevisiae deletion strains, locus YKL190W, strain CNB1, hits give low values",0.971
same,normalized growth,"S. cerevisiae deletion strains, locus YKR001C, strain vps1, hits give low values",0.916
same,normalized growth,"S. cerevisiae deletion strains, locus YKR026C, strain gcn3, hits give low values",0.992
same,normalized growth,"S. cerevisiae deletion strains, locus YKR091W, strain srl3, hits give low values",0.993
same,normalized growth,"S. cerevisiae deletion strains, locus YLL001W, strain dnm1, hits give low values",0.99
same,normalized growth,"S. cerevisiae deletion strains, locus YLL026W, hits give low values",0.993
same,normalized growth,"S. cerevisiae deletion strains, locus YLL041C, strain sdh2, hits give low values",1
same,normalized growth,"S. cerevisiae deletion strains, locus YLR027C, strain aat2, hits give low values",0.991
same,normalized growth,"S. cerevisiae deletion strains, locus YLR039C, strain RIC1, hits give low values",0.613 (active)
same,normalized growth,"S. cerevisiae deletion strains, locus YLR058C, strain SHM2, hits give low values",0.979
same,normalized growth,"S. cerevisiae deletion strains, locus YLR102C, strain apc9, hits give low values",0.957
same,normalized growth,"S. cerevisiae deletion strains, locus YLR113W, strain HOG1, hits give low values",0.879
same,normalized growth,"S. cerevisiae deletion strains, locus YLR221C, strain rsa3, hits give low values",0.987
same,normalized growth,"S. cerevisiae deletion strains, locus YLR258W, strain gsy2, hits give low values",0.994
same,normalized growth,"S. cerevisiae deletion strains, locus YLR262C, strain YPT6 (second series), hits give low values",0.863
same,normalized growth,"S. cerevisiae deletion strains, locus YLR262C, strain YPT6, hits give low values",0.662
same,normalized growth,"S. cerevisiae deletion strains, locus YLR268W, strain sec22, hits give low values",0.955
same,normalized growth,"S. cerevisiae deletion strains, locus YLR320W, strain mms22, hits give low values",1.01
same,normalized growth,"S. cerevisiae deletion strains, locus YLR330W, strain CHS5, hits give low values",0.975
same,normalized growth,"S. cerevisiae deletion strains, locus YLR342W, strain FKS1 (second series), hits give low values",1.04
same,normalized growth,"S. cerevisiae deletion strains, locus YLR342W, strain FKS1, hits give low values",0.997
same,normalized growth,"S. cerevisiae deletion strains, locus YLR357W, strain rsc2, hits give low values",0.895
same,normalized growth,"S. cerevisiae deletion strains, locus YLR370C, strain arc18, hits give low values",1
same,normalized growth,"S. cerevisiae deletion strains, locus YLR371W, strain rom2, hits give low values",0.986
same,normalized growth,"S. cerevisiae deletion strains, locus YLR384C, strain iki3, hits give low values",1.01
same,normalized growth,"S. cerevisiae deletion strains, locus YLR418C, strain cdc73, hits give low values",0.859
same,normalized growth,"S. cerevisiae deletion strains, locus YML016C, strain PPZ1, hits give low values",0.966
same,normalized growth,"S. cerevisiae deletion strains, locus YML032C, strain rad52, hits give low values",0.988
same,normalized growth,"S. cerevisiae deletion strains, locus YML120C, strain ndi1, hits give low values",0.995
same,normalized growth,"S. cerevisiae deletion strains, locus YML124C, strain tub3, hits give low values",0.96
same,normalized growth,"S. cerevisiae deletion strains, locus YMR058W, strain fet3, hits give low values",1
same,normalized growth,"S. cerevisiae deletion strains, locus YMR078C, strain ctf18, hits give low values",0.97
same,normalized growth,"S. cerevisiae deletion strains, locus YMR125W, strain sto1, hits give low values",1
same,normalized growth,"S. cerevisiae deletion strains, locus YMR129W, hits give low values",0.978
same,normalized growth,"S. cerevisiae deletion strains, locus YMR205C, strain PFK2, hits give low values",1.02
same,normalized growth,"S. cerevisiae deletion strains, locus YMR223W, strain ubp8, hits give low values",0.978
same,normalized growth,"S. cerevisiae deletion strains, locus YMR231W, strain pep5, hits give low values",0.989
same,normalized growth,"S. cerevisiae deletion strains, locus YMR263W, strain SAP30, hits give low values",0.985
same,normalized growth,"S. cerevisiae deletion strains, locus YMR307W, strain GAS1, hits give low values",1.06
same,normalized growth,"S. cerevisiae deletion strains, locus YNL067W, strain RPL9B, hits give low values",0.967
same,normalized growth,"S. cerevisiae deletion strains, locus YNL071W, strain lat1, hits give low values",0.996
same,normalized growth,"S. cerevisiae deletion strains, locus YNL128W, strain TEP1, hits give low values",0.978
same,normalized growth,"S. cerevisiae deletion strains, locus YNL153C, strain GIM3, hits give low values",0.989
same,normalized growth,"S. cerevisiae deletion strains, locus YNL183C, strain NPR1, hits give low values",0.809 (active)
same,normalized growth,"S. cerevisiae deletion strains, locus YNL209W, strain ssb2, hits give low values",1.01
same,normalized growth,"S. cerevisiae deletion strains, locus YNL233W, strain BNI4, hits give low values",0.982
same,normalized growth,"S. cerevisiae deletion strains, locus YNL248C, strain rpa49, hits give low values",1
same,normalized growth,"S. cerevisiae deletion strains, locus YNL250W, strain rad50, hits give low values",0.957
same,normalized growth,"S. cerevisiae deletion strains, locus YNL271C, strain bni1, hits give low values",0.956
same,normalized growth,"S. cerevisiae deletion strains, locus YNL298W, strain CLA4, hits give low values",0.994
same,normalized growth,"S. cerevisiae deletion strains, locus YNL307C, strain MCK1, hits give low values",0.855 (active)
same,normalized growth,"S. cerevisiae deletion strains, locus YNL322C, strain KRE1 (second series), hits give low values",0.996
same,normalized growth,"S. cerevisiae deletion strains, locus YNL322C, strain KRE1, hits give low values",0.977
same,normalized growth,"S. cerevisiae deletion strains, locus YNR049C, strain mso1, hits give low values",0.991
same,normalized growth,"S. cerevisiae deletion strains, locus YNR052C, strain pop2, hits give low values",0.993
same,normalized growth,"S. cerevisiae deletion strains, locus YOL006C, strain TOP1, hits give low values",0.895
same,normalized growth,"S. cerevisiae deletion strains, locus YOL012C, strain htz1",0.897
same,normalized growth,"S. cerevisiae deletion strains, locus YOL147C, strain pex11, hits give low values",0.964
same,normalized growth,"S. cerevisiae deletion strains, locus YOR001W, strain rrp6, hits give low values",1.01
same,normalized growth,"S. cerevisiae deletion strains, locus YOR061W, strain CKA2, hits give low values",0.974
same,normalized growth,"S. cerevisiae deletion strains, locus YOR069W, strain VPS5, hits give low values",0.979
same,normalized growth,"S. cerevisiae deletion strains, locus YOR070C, strain gyp1, hits give low values",0.985
same,normalized growth,"S. cerevisiae deletion strains, locus YOR080W, strain dia2, hits give low values",1
same,normalized growth,"S. cerevisiae deletion strains, locus YOR083W, strain WHI5, hits give low values",1
same,normalized growth,"S. cerevisiae deletion strains, locus YOR106W, strain vam3, hits give low values",1.02
same,normalized growth,"S. cerevisiae deletion strains, locus YOR136W, strain idh2, hits give low values",0.99
same,normalized growth,"S. cerevisiae deletion strains, locus YOR144C, strain elg1, hits give low values",0.975
same,normalized growth,"S. cerevisiae deletion strains, locus YOR184W, strain ser1, hits give low values",0.904
same,normalized growth,"S. cerevisiae deletion strains, locus YOR231W, strain MKK1, hits give low values",0.86
same,normalized growth,"S. cerevisiae deletion strains, locus YOR265W, strain rbl2, hits give low values",0.98
same,normalized growth,"S. cerevisiae deletion strains, locus YOR270C, strain vph1, hits give low values",1.1
same,normalized growth,"S. cerevisiae deletion strains, locus YOR290C, strain snf2, hits give low values",1.01
same,normalized growth,"S. cerevisiae deletion strains, locus YOR316C, strain cot1, hits give low values",0.964
same,normalized growth,"S. cerevisiae deletion strains, locus YPL051W, strain arl3, hits give low values",0.992
same,normalized growth,"S. cerevisiae deletion strains, locus YPL055C, strain LGE1, hits give low values",0.953
same,normalized growth,"S. cerevisiae deletion strains, locus YPL078C, strain atp4, hits give low values",1.02
same,normalized growth,"S. cerevisiae deletion strains, locus YPL106C, strain sse1, hits give low values",0.957
same,normalized growth,"S. cerevisiae deletion strains, locus YPL240C, strain hsp82, hits give low values",0.997
same,normalized growth,"S. cerevisiae deletion strains, locus YPL241C, strain CIN2, hits give low values",0.972
same,normalized growth,"S. cerevisiae deletion strains, locus YPL256C, strain CLN2, hits give low values",0.786 (active)
same,normalized growth,"S. cerevisiae deletion strains, locus YPR119W, strain clb2, hits give low values",0.955
same,normalized growth,"S. cerevisiae deletion strains, locus YPR141C, strain kar3, hits give low values",0.948
same,normalized growth,"S. cerevisiae deletion strains, locus YPR163C, strain tif3, hits give low values",0.992
same,normalized growth,"S. cerevisiae deletion strains, locus YPR167C, strain met16, hits give low values",0.976
same,normalized growth,"S. cerevisiae deletion strains, strain wtn01, hits give low values",0.962
same,normalized growth,"S. cerevisiae strains, strain wild type, hits give low values",0.969
